Source: PubChem BioAssay (National Center for Advancing Translational Sciences (NCATS))
IP6K1 inh = inhibitors of human IP6K1. Q92551. IP6K1 kinase, ADP-Glo luminescence, 2 h; stronger effect = lower value. activity change, % (series mostly up to about 58 µM). actives 0.81% (n = 140,000); in the data active means activity change below about -25%
Target sequence (Q92551 whole entry, looked up): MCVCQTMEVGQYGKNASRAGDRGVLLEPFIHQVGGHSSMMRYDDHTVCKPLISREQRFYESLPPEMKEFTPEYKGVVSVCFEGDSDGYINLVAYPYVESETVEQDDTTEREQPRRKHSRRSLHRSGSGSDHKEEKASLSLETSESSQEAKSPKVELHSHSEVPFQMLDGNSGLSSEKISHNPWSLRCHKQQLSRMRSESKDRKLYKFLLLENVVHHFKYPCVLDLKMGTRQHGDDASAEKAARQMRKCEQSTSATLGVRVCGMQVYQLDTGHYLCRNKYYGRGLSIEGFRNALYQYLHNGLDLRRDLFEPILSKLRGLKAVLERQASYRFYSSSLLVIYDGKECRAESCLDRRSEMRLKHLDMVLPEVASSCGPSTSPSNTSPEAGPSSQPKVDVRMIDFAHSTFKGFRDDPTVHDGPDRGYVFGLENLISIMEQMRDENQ
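ADP-Glo luminescence measures ADP made by human IP6K1 during a 2 h RT reaction with ATP/IP6 (mix at 1.3 mM/130 uM); top library doses 57.5 and 19.1 uM final.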
KDM5B inh = KDM5B demethylase inhibition. KDM5B demethylase, FDH-coupled NADH fluorescence (FDH is formaldehyde dehydrogenase). Potency, µM (top dose mostly 57.7 µM), hits mostly inhibitors. actives 2.6% (n = 220,000). AID 1347165; active means well fitted inhibition curve with a large enough effect; inconclusive means small, poorly fitted or top-dose-only effect; inactive means no such curve, though single readings can be large or run the other way; further: nearly all actives have a fitted effect of over 70% in size
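qHTS format, multiple compound concentrations. Buffer 50 mM HEPES pH 7.5/0.01% Tween-20; 200 nM KDM5BΔAP final; 10 min compound preincubation; substrate-mix levels 12.5 µM peptide, 25 µM α-KG, 0.25 mM NAD⁺; 30 min RT; ΔRFU.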
Large screens that a line does not name were inactive; ! = a repeat was not active. Most compounds without a hit are left out; they make up all but 2.8% or so of the library.

OCC1CN(c2ncccn2)CC12CCN(Cc1ccsc1)CC2 (stereo not drawn)	KDM5B inh 32µM
COc1cccc(CN2Cc3nc(-c4cc5ccccc5o4)ccc3OCC2=O)c1	KDM5B inh 50µM
O=C(CCCc1nc2ccccc2s1)N1CCc2c(nc3cc(-c4ccccc4)[nH]n3c2=O)C1	KDM5B inh inconclusive
O=C(CCc1c[nH]c2ccccc12)NC1CCN(C2CC2)CC1	none (no result: IP6K1 inh)
O=C1c2cc(N3CCOCC3)nc(-c3cnc4[nH]ccc4c3)c2CN1CC1CC1	KDM5B inh 12.6µM
Cc1ccc2nc(C)cc(C(=O)N3CCC(c4cc(CC(=O)O)[nH]n4)CC3)c2c1	none
Cn1ncc2c(C(=O)NCC3CC3)cc(-c3ccsc3)nc21	none (no result: KDM5B inh)
COc1ccccc1-c1onc(C)c1C(=O)NCCc1ccc(F)cc1	KDM5B inh inconclusive
O=C(NCCNC(=O)c1cc2ccccc2[nH]1)c1ccccn1	none (no result: IP6K1 inh)
CC(=O)Nc1ccc(CN2CCC3(CC2)CC(=O)c2ccc(Cl)cc2O3)cc1	none
O=C(Cc1ccsc1)Nc1cccc(N2CCCCC2=O)c1	none (no result: IP6K1 inh)
COc1ccc(-c2ccnc3ncnn23)c(F)c1	KDM5B inh 28µM
O=C(c1cc(F)ccc1F)N1CC(Oc2ccc(-c3nc(-c4ccccc4)no3)cc2)C1	none
COCc1ccc2c(c1)c(OC(C)(C)C(=O)NCc1cnccn1)nn2CCC(C)C	none
COc1cccc(CNC(=O)Cn2cccc2-c2nc(-c3ccc4c(c3)OCO4)no2)c1	KDM5B inh 28.2µM
Cc1ccc(F)cc1-c1cccc(CCOc2cnc3c(ccn3CC(=O)O)c2)c1	KDM5B inh 35.5µM
CN1CCC2(C1)CN(CC1CC1)c1ccc(C(=O)NC3COC3)cc12 (stereo not drawn)	KDM5B inh 35µM
O=C(NCc1cccs1)c1cc(-c2ccc(F)cc2)c2nncn2n1	none (no result: KDM5B inh)
CNC(=O)[C@@H]1CN(C(=O)C2(c3ccc(OC)cc3)CC2)C[C@H]1CO	none
Cc1cccc(CNC(=O)Cc2csc3ccccc23)c1	none
Cc1ccccc1CC1(CO)CCCN(c2ccc(-c3nccn3C)nn2)C1 (stereo not drawn)	KDM5B inh inconclusive
Nc1cc(=O)[nH]c(SCc2cccc(Br)c2)n1	none (no result: IP6K1 inh)
COc1ccc(-c2onc(C)c2C(=O)NCCSCc2ccco2)cc1	KDM5B inh 22.4µM
CN(C)c1ccc(-c2ccnc(N[C@H]3CO[C@H]4[C@@H]3OC[C@H]4OC(=O)NCc3ccccc3)n2)cc1	KDM5B inh 28µM
COc1ccc(CN2C(=O)CO[C@H](c3ccc(NS(=O)(=O)c4ccc(F)cc4)cc3)[C@H]2CO)cc1	none
CCCOc1ccc(C(=O)N(Cc2ccc(N(C)C)cc2)CC2CCCO2)cc1 (stereo not drawn)	none
COc1cccc(CN2Cc3nc(N(C)c4ccccc4)ccc3OCC2=O)c1	KDM5B inh 32µM
CN1CCCC2(CCN(C(=O)CCCOc3ccccc3)C2)C1=O (stereo not drawn)	none
OCCNc1nc(Nc2cccc(Cl)c2)nc2nccnc12	none (no result: IP6K1 inh)
O=C(NCc1ccc(F)cc1)c1nc(-c2ccsc2)c2ccccn12	KDM5B inh 25µM
COc1ccccc1-c1cnc(Nc2ccc(Cl)cn2)c2c1CCO2	KDM5B inh 35.5µM
CC(=O)Nc1ccc(NC(=O)C2CC(=O)N(c3n[nH]c4cccc(F)c34)C2)cc1 (stereo not drawn)	KDM5B inh 35µM
Cc1ccc(OCC(=O)N2CCC3(CC2)CC(OCC2CC2)CCO3)cc1 (stereo not drawn)	none
CN1CCC2(C1)CN(CC1CCOCC1)c1ccc(C(=O)NCc3ccccc3)cc12 (stereo not drawn)	KDM5B inh 39.8µM
COc1ccc(-c2cnc([C@@H]3COCCN3Cc3cn(C)c4ccccc34)[nH]2)cc1	none
Cc1cc(CN2CCC3(CC2)CN(c2ncccn2)CC3CO)n(C)n1 (stereo not drawn)	KDM5B inh 32µM
O=C(c1ccccc1Cl)N1CCC(C(=O)N2CCC(N3CCOCC3=O)CC2)CC1	none (no result: KDM5B inh)
CC1CCc2noc(NC(=O)c3cc(=O)c4cc(Br)ccc4o3)c2C1 (stereo not drawn)	none (no result: IP6K1 inh)
Cc1ccc(C2=NS(=O)(=O)N(C)C(C(=O)N3CCN(c4ccc(F)cc4)CC3)=C2)cc1	none (no result: IP6K1 inh)
Cc1c(-n2nnnc2SCC2CCCCC2)c(=O)n(-c2ccccc2)n1C	none (no result: IP6K1 inh)
c1ccc(CNc2nc(-c3ccccn3)nc3ccccc23)cc1	none (no result: IP6K1 inh)
CC1Oc2ccccc2C=C1/C=C/C(=O)c1cccc(O)c1 (stereo not drawn)	none (no result: IP6K1 inh)
c1c[nH]c(-c2nc3ncccc3[nH]2)c1	KDM5B inh 141µM!
CC(=O)NCc1ccc(S(=O)(=O)N2CCN(c3ccccn3)CC2)cc1	none (no result: IP6K1 inh)
O=C(c1ccccc1F)N1CCC(O)(c2csc(CN3CCc4ccccc4C3)n2)CC1	KDM5B inh inconclusive
Cn1nc(C2CCN(C(=O)Cc3ccccc3)CC2)c2c1CCOC2	none
CCCCN(C)C(=O)Cn1c(C2CC(=O)N(c3ccc(CC)cc3)C2)nc2ccccc21 (stereo not drawn)	none (no result: IP6K1 inh)
O=C(c1c[nH]c2cccnc12)N1CCOCC1	KDM5B inh inconclusive
COc1ccc(C)cc1Nc1nc2ccccc2nc1NS(=O)(=O)c1cccc(C)c1	none (no result: IP6K1 inh)
COc1ccccc1-c1cc(C(=O)NCc2c(C)cc(C)[nH]c2=O)c2c(c1)ncn2C	KDM5B inh inconclusive
O=C(c1ccc(Cl)s1)N(Cc1cccnc1)c1nc2c(F)cc(F)cc2s1	none (no result: IP6K1 inh)
O=C(CSc1nc2cc([N+](=O)[O-])ccc2o1)NCc1ccccc1F	none (no result: IP6K1 inh)
CC1(C(=O)NC2CCOCC2)CCc2cnc(Nc3ccccc3)nc21 (stereo not drawn)	none
O=C1Nc2ccc(-c3ccc4c(c3)OCO4)cc2C(=O)N2C[C@@H](NS(=O)(=O)c3ccc(F)cc3)C[C@@H]12	KDM5B inh 32µM
Cc1[nH]c2c(F)cccc2c1CC(=O)NC(c1cnn(C)c1)C1CC(O)C1 (stereo not drawn)	none
COC(=O)C(CNC(=O)c1ccc(F)cc1)Cc1ccc(F)cc1 (stereo not drawn)	none (no result: IP6K1 inh)
O=C(CCN1CCOC(C(F)(F)F)C1)NCc1ccccc1Cl (stereo not drawn)	none
CCOc1cccc(-c2nc(C(=O)NCc3ccc4c(c3)OCO4)cs2)c1	KDM5B inh 25.1µM
O=C(CCc1ncc(-c2ccccc2F)o1)Nc1ccccc1O	none (no result: IP6K1 inh)
COc1ccc(-c2nc(C)c(CCNC(=O)C(=O)Nc3ccc(F)cc3F)s2)cc1OC	none (no result: IP6K1 inh)
CN(Cc1cccnc1)C(=O)CCC[C@@H]1[C@H]2CCCN3CCC[C@@H](CN1Cc1cccnc1)[C@@H]23	KDM5B inh 22.4µM
CN(CCc1noc(C2CN(C(=O)CN3CCCCCC3)C2)n1)S(C)(=O)=O	none
O=C(O)Cn1ccc2cc(OCCc3cccc(-c4ccccc4F)c3)cnc21	KDM5B inh 31.6µM
O=C(CCc1nnn2c1CN(C(=O)c1ccccc1F)CC2)N1CCOCC1	none
Cn1cnnc1CC1CCN(C(=O)CCc2ccccc2)CC1	none (no result: KDM5B inh)
Cc1ccc2cc(CCC(=O)NCCN3CCN(C)CC3)c(=O)[nH]c2c1	KDM5B inh inconclusive
